Measurements published in the supplement of paper PMC10849652.
The full data set covers some 7,900 targets. This sample favours those with a hit. About 0.6% of all pairs of compound and target were hits. A number with no mark means an inactive call.

What was measured:
Test in all cases: log2 fold change, soluble protein after heating vs DMSO (PISA); higher = thermal stabilisation; K562 cells, 10 uM, 30 min; active = over 0.2 and 3.5 SD of the protein, either way, in both replicates (recomputed)
volasertib = compound: CC[C@@H]1C(=O)N(C)c2cnc(Nc3ccc(C(=O)N[C@H]4CC[C@H](N5CCN(CC6CC6)CC5)CC4)cc3OC)nc2N1C(C)C [volasertib]
Outline: (§1)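 K562 cells at 2×10^6 cells/mL were treated for 30 min with 10 μM compound, and aliquots were heated for 3 min over 48°C-58°C before pooling. Extraction used PBS with 0.5% NP-40 at 4°C, and soluble protein was the supernatant after 21,000xg for 90 min, measured by TMTpro 16plex LC-MS/MS with channel sums equalised. Thermal stability values, relative to control samples and from duplicates, are log2 fold changes.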

[1] = compound: CC[C@H](C)N1C=C(C2=C(C=C(C=C21)C3=CN=C(C=C3)N4CCNCC4)C(=O)NCC5=C(C=C(NC5=O)C)C)C
Outline: as §1

epoxomicin = compound: CC[C@H](C)[C@@H](C(=O)N[C@@H]([C@@H](C)O)C(=O)N[C@@H](CC(C)C)C(=O)[C@]1(CO1)C)NC(=O)[C@H]([C@@H](C)CC)N(C)C(=O)C [epoxomicin]
Outline: as §1

[2] = compound: CCn1c(C(=O)N(C2CC2)C2CC2)cc2c3c(ncn3C)c(Nc3cc(C)n(C)n3)nc21
Outline: as §1

[3] = compound: CCn1cc(-c2ccnc3[nH]c(-c4cccc(CN(C)C)c4)cc23)c(-c2ccc(NC(=O)N(C)C)cc2)n1
Outline: as §1

[4] = compound: CN(C)CC(=O)Nc1ccc2[nH]c(=O)c3ccccc3c2c1
Outline: as §1

rosiglitazone = compound: CN(CCOC1=CC=C(C=C1)C[C@H]2C(=O)NC(=O)S2)C3=CC=CC=N3 (racemic) [rosiglitazone]
Outline: as §1

[5] = compound: CN1C2=C(C3=C1C(=O)N(N=C3)CC4=CC(=CC=C4)N)SC(=C2)S(=O)C
Outline: as §1

[6] = compound: CN1CCC(CNc2ccc3ncc(-c4cccc(OC(F)(F)F)c4)n3n2)CC1
Outline: as §1

saracatinib = compound: CN1CCN(CCOc2cc(OC3CCOCC3)c3c(Nc4c(Cl)ccc5c4OCO5)ncnc3c2)CC1 [saracatinib]
Outline: as §1

sotrastaurin = compound: CN1CCN(c2nc(C3=C(c4c[nH]c5ccccc45)C(=O)NC3=O)c3ccccc3n2)CC1 [sotrastaurin]
Outline: as §1

alvocidib = compound: CN1CC[C@H](c2c(O)cc(O)c3c(=O)cc(-c4ccccc4Cl)oc23)[C@H](O)C1 [alvocidib]
Outline: as §1

Tubastatin A = compound: CN1CCc2c(c3ccccc3n2Cc2ccc(C(=O)NO)cc2)C1 [Tubastatin A]
Outline: as §1

[7] = compound: CNC(=O)C1=CC=CC=C1NC2=NC(=NC=C2Cl)NC3=C(C=C(C=C3)N4CCOCC4)OC
Outline: as §1

defactinib = compound: CNC(=O)c1ccc(Nc2ncc(C(F)(F)F)c(NCc3nccnc3N(C)S(C)(=O)=O)n2)cc1 [defactinib]
Outline: as §1

[8] = compound: CNc1nc(-c2ccc3c(N)n[nH]c3c2)cc(N2C[C@@H](C(=O)NC3CCCCC3)CC[C@H]2C)n1
Outline: as §1

[9] = compound: COC(=O)[C@H](CCSC)NC(=O)C1=C(C=C(C=C1)NC[C@H](CS)N)C2=CC=CC=C2
Outline: as §1

[10] = compound: CC[C@@H]1C(=O)N(C)c2cnc(Nc3ccc(C(=O)NC4CCN(C)CC4)cc3OC)nc2N1C1CCCC1
Outline: as §1

rucaparib = compound: CNCc1ccc(-c2[nH]c3cc(F)cc4c3c2CCNC4=O)cc1 [rucaparib]
Outline: as §1

encorafenib = compound: COC(=O)N[C@@H](C)CNc1nccc(-c2cn(C(C)C)nc2-c2cc(Cl)cc(NS(C)(=O)=O)c2F)n1 [encorafenib]
Outline: as §1

Sequence of UniProt Q9BYC5 (Q9BYC5 whole entry, looked up): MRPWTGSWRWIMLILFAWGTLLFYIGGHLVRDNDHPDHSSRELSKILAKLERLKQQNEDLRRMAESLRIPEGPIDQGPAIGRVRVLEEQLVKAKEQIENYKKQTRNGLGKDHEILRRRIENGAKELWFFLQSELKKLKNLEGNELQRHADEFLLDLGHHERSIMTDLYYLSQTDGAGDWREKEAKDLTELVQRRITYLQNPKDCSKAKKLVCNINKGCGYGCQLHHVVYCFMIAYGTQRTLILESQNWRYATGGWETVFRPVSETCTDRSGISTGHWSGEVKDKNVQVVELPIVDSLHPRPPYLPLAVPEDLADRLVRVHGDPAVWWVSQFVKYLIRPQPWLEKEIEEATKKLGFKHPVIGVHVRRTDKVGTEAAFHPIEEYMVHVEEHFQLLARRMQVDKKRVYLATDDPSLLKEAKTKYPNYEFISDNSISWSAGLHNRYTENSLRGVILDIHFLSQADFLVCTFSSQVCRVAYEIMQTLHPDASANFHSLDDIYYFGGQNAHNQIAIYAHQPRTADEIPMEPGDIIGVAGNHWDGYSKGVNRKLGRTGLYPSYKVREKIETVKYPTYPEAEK
Sequence of UniProt A6NDN3 (A6NDN3 whole entry, looked up): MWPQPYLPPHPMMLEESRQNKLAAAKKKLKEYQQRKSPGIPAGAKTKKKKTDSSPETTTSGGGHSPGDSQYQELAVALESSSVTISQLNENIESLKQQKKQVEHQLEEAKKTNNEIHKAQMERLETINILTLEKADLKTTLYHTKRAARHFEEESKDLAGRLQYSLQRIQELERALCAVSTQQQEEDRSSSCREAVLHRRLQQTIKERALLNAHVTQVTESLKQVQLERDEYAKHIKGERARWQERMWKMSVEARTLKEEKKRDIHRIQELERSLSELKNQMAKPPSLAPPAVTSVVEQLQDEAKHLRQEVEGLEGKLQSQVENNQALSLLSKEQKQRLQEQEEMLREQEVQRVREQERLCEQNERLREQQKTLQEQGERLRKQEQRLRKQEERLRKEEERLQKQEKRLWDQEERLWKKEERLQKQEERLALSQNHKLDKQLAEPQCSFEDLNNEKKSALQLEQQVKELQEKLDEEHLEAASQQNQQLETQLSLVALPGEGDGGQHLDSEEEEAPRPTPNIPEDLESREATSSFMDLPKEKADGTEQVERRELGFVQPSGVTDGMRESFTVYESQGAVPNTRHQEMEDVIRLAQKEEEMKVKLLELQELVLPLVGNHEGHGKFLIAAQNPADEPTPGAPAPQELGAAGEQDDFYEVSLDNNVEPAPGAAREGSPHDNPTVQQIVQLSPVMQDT
Sequence of UniProt P21695 (P21695 whole entry, looked up): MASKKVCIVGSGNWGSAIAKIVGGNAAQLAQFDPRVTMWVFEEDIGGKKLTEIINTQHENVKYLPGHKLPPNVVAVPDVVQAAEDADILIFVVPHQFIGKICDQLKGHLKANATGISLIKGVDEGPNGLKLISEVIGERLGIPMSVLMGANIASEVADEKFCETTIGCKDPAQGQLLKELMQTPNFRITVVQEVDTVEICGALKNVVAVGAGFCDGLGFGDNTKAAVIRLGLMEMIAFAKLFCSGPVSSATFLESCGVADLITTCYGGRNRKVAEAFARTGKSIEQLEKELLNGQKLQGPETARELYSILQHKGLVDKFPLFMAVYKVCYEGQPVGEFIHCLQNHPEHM
Sequence of UniProt P01344 (P01344 whole entry, looked up): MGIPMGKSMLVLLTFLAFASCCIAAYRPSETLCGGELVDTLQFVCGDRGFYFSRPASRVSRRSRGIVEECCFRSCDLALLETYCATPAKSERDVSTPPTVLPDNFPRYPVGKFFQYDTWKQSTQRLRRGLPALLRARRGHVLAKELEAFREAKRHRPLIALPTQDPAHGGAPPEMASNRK
Sequence of UniProt Q8IVP5 (Q8IVP5 whole entry, looked up): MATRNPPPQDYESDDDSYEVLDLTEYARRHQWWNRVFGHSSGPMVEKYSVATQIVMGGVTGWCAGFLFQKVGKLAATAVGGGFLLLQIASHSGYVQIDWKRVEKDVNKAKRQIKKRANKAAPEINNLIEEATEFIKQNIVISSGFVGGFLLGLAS
Sequence of UniProt Q14956 (Q14956 whole entry, looked up): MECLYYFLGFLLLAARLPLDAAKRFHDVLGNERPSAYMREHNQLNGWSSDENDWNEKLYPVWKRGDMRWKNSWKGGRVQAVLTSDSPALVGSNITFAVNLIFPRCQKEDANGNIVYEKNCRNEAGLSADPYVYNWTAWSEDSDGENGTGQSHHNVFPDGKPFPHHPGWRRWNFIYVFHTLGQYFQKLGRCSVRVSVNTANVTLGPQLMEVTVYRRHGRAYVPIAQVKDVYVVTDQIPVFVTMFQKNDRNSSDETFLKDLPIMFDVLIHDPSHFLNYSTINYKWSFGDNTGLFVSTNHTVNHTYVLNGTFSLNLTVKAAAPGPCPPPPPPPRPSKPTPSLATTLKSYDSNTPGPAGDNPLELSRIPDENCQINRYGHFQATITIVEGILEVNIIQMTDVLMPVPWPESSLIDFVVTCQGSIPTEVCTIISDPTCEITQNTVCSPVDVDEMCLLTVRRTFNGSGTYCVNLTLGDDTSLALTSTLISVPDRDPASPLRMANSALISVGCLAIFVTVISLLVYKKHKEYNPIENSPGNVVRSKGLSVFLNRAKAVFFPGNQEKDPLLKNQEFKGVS
Sequence of UniProt Q9UK97 (Q9UK97 whole entry, looked up): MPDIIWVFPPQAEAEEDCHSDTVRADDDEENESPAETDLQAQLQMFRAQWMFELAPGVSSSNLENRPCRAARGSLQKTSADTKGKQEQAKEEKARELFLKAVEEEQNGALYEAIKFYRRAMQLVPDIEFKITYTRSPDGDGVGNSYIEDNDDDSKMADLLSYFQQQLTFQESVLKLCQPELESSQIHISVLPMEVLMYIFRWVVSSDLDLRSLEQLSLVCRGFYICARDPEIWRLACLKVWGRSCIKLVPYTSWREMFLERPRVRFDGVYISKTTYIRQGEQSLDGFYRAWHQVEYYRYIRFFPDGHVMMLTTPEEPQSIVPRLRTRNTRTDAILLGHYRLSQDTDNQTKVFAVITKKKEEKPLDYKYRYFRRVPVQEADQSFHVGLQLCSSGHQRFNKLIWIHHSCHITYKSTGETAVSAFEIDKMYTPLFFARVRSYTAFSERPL
Sequence of UniProt Q9UQC2 (Q9UQC2 whole entry, looked up): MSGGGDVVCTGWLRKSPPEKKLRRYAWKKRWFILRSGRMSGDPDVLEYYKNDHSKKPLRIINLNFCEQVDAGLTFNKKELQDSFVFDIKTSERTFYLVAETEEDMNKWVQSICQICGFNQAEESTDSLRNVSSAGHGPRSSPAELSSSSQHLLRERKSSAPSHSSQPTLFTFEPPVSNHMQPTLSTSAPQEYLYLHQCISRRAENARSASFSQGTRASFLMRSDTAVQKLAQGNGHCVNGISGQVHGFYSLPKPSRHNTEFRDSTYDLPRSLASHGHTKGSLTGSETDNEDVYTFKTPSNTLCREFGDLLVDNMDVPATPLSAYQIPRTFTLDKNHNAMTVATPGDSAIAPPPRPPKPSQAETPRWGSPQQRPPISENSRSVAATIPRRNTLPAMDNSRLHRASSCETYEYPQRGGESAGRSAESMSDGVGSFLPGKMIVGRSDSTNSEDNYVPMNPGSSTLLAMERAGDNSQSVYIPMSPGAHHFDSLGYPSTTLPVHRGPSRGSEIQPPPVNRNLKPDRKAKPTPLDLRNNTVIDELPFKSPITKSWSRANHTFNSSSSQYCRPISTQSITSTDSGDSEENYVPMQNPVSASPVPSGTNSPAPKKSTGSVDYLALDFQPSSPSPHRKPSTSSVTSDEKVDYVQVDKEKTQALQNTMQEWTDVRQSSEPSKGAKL
Sequence of UniProt Q96SL8 (Q96SL8 whole entry, looked up): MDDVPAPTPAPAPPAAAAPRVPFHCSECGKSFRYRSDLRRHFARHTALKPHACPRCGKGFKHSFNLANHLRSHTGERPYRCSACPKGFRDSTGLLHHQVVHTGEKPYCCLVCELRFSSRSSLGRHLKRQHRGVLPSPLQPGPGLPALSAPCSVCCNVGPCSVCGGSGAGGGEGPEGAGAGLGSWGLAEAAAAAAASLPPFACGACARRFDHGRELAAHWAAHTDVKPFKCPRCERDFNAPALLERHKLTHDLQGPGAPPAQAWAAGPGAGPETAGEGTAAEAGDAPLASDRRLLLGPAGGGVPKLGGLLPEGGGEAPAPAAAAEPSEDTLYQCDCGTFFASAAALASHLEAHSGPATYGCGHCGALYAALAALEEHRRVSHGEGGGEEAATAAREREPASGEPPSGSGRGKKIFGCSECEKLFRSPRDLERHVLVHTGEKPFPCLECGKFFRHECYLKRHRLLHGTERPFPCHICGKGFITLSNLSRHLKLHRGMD
Sequence of UniProt Q9BVP2 (Q9BVP2 whole entry, looked up): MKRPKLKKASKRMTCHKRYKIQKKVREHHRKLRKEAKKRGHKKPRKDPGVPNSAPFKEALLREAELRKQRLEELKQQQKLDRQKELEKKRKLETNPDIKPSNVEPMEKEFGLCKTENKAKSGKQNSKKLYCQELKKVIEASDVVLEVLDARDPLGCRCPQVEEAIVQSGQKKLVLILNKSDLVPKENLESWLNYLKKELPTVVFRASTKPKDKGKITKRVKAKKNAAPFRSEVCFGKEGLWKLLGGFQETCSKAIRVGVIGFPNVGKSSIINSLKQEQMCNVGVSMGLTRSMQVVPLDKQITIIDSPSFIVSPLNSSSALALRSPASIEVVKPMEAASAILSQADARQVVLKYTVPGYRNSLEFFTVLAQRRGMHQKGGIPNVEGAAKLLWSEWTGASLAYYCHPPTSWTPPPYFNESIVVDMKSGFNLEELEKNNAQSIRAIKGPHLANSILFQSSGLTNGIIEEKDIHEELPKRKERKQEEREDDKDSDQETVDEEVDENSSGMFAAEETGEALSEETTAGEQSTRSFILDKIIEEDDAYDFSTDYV
Sequence of UniProt O14893 (O14893 whole entry, looked up): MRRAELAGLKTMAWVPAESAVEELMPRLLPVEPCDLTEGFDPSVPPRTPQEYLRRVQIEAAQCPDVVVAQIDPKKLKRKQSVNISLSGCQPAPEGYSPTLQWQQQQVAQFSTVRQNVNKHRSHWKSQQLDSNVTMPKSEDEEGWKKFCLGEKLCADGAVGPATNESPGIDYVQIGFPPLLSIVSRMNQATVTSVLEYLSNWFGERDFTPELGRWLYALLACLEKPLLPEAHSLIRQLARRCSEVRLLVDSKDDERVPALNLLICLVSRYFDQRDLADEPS

Target | log2 fold change (volasertib) | log2 fold change [1] | log2 fold change (epoxomicin) | log2 fold change [2] | log2 fold change [3] | log2 fold change [4] | log2 fold change (rosiglitazone) | log2 fold change [5] | log2 fold change [6] | log2 fold change (saracatinib) | log2 fold change (sotrastaurin) | log2 fold change (alvocidib) | log2 fold change (Tubastatin A) | log2 fold change [7] | log2 fold change (defactinib) | log2 fold change [8] | log2 fold change [9] | log2 fold change [10] | log2 fold change (rucaparib) | log2 fold change (encorafenib)
GOPC (UniProt Q9HD26) | -0.015 | 0.022 | -0.053 | 0 | 0.149 | 0.056 | -0.06 | 0.153 | 0.485 | -0.147 | 0.01 | 0.065 | 0.177 | 0.216 | 0.033 | 0.164 | -0.229 |  |  | 
FMR1 (UniProt Q06787) | -0.173 |  |  | 0.178 | 0.088 |  |  |  | 0.279 |  | -0.105 | 0.046 |  | 0.006 |  |  |  | -0.068 | 0.19 | 0.04
FAT1 (UniProt Q14517) | 0.009 | -0.048 | -0.05 | 0.006 | -0.018 | 0.07 | 0.095 | -0.11 | 0.082 | -0.085 | -0.072 | 0.021 | -0.031 | -0.041 | -0.05 | -0.094 | -0.087 |  |  | 
GOLGA6B (UniProt A6NDN3) |  | -0.579 (active) | -0.061 | 0.07 | -0.185 | 0.327 | 0.084 |  | 0.067 |  | 0.068 |  |  | -0.066 | -0.211 |  | -0.475 |  |  | 
FCHO1 (UniProt O14526) | -0.768 (active) | 0.168 | 0.05 | 0.067 |  | 0.112 |  | 0.025 |  | -0.064 | -0.162 | -0.049 | 0.007 | 0.043 | -0.042 | 0.054 | 0.046 | -0.186 | 0.248 | 0.101
GSE1 (UniProt Q14687) |  | -0.003 |  |  |  | -0.117 | 0.151 | -0.004 |  | -0.077 |  | -0.186 |  |  | 0.027 | -0.014 | -0.498 (active) |  |  | 
FUT8 (UniProt Q9BYC5) |  | -0.042 | 0.002 | 0.08 | 0.06 | 0.175 | -0.001 | -0.04 | -0.057 | -0.095 | -0.049 | 0.055 | 0.02 | 0.023 | 0.049 | 0.017 | 0.506 (active) | -0.327 (active) | -0.037 | 0.018
GOLGA8R (UniProt I6L899) | -0.4 |  |  | -0.233 | -0.182 | 0.191 | 0.074 | -0.003 | -0.033 | -0.126 |  | 0.018 | 0.253 | -0.148 | -0.197 | 0.246 | -0.086 | -0.036 | 0.189 | -0.098
FUNDC1 (UniProt Q8IVP5) | 0.078 |  |  |  |  |  | -0.13 |  |  |  | 0.049 |  |  |  |  |  |  |  |  | 
FIZ1 (UniProt Q96SL8) |  | 0.088 | -0.071 |  | -0.125 | -0.06 |  | 0.138 | 0.024 | 0.149 | 0 | 0.141 |  |  | 0.06 | -0.095 | 0.108 | 0.169 | -0.012 | 0.069
IDH3A isoform 2 (UniProt P50213) |  | -0.056 |  | -0.14 |  |  | 0.003 |  |  |  |  | -0.206 | 0.138 | -0.117 |  |  |  |  |  | 
HBZ, A0A494C057 |  | -0.079 |  | -0.008 |  |  | -0.188 |  |  |  |  |  |  | 0.005 |  |  |  | 0.203 | -0.058 | -0.094
GPNMB (UniProt Q14956) |  |  | -0.191 | 0.149 |  |  |  |  |  |  |  |  |  | -0.221 |  |  |  | 0.206 | 0.007 | -0.25
FBXO9 (UniProt Q9UK97) | -0.545 (active) | 0.06 |  | 0.086 | 0.009 | 0.097 | 0.07 | 0.045 | 0.203 | -0.024 |  | -0.018 | -0.003 | 0.141 | 0.052 | -0.014 | -0.037 | -0.17 | 0.055 | 0.152
GPD1 (UniProt P21695) | -0.161 | 0 | -0.205 | -0.23 | -0.011 | -0.045 | 0.027 | -0.126 | -0.183 | -0.005 | 0.065 | 0.131 | -0.027 | -0.298 | -0.072 | 0.05 | 0.016 |  |  | 
GNL3 (UniProt Q9BVP2) |  | -0.197 | -0.06 |  | 0.118 | 0.002 | 0.046 | -0.103 | 0.081 | -0.124 | 0.03 | 0.145 | 0.304 |  | 0.005 | 0.044 | 0.015 | 0.018 | -0.052 | -0.065
GAB2 (UniProt Q9UQC2) | -0.009 |  | 0.065 | -0.085 | 0.034 | -0.016 |  | 0.002 | -0.458 | -0.164 | 0.029 | -0.053 | -0.024 | -0.575 | -0.194 | -0.137 | 0.116 | -0.203 | 0.162 | -0.023
IGF2 isoform 3 (UniProt P01344) |  |  |  | -0.395 |  | -0.218 |  | 0.135 |  | 0.148 |  |  |  | -0.033 | 0.007 | -0.105 | 0.006 |  |  | 
FOXO3 (UniProt O43524) | -0.061 |  | 0.007 | -0.213 | -0.004 | 0.055 |  | 0.158 | -0.188 | -0.017 | 0.004 | -0.124 | 0.051 | -0.167 | -0.037 | -0.208 | 0.021 | -0.092 | -0.077 | 0.16
GEMIN2 (UniProt O14893) | -0.061 | -0.057 | 0.011 |  | 0.013 | 0.019 | 0.059 | 0.101 | 0.031 | 0.001 | 0.067 | 0.009 |  |  | -0.041 | 0.013 | 0.072 | -0.203 | 0.136 | 0.151
